Measured values as given in PubChem BioAssay (Tox21).
Values without a mark were called inactive. Where a call stands in place of a potency, no number is given. Active and inactive are the calls of the source. The call rests on the fitted dose curve.

biological target: Gonadotropin-releasing hormone receptor (Homo sapiens) (UniProt P30968); assay: Human gonadotropin-releasing hormone receptor (GnRHR) small molecule agonists, calcium flux assay in GnRHR-HEK293 cells (AID 1920063); settings: calcium flux fluorescence, agonist mode; series mostly up to 57.6 µM; further: nearly all actives have a fitted effect of over 35% in size
Sequence (P30968 whole entry, looked up): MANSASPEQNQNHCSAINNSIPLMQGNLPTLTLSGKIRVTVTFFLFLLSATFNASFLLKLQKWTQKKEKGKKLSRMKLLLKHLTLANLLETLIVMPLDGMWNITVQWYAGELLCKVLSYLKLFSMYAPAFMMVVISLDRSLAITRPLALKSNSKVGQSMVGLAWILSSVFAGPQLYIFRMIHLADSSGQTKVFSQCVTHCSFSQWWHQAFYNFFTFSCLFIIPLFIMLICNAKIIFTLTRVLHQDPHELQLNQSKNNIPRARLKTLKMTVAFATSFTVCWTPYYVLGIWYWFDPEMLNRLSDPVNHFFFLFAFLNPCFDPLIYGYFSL
Description: National Center for Advancing Translational Sciences [NCATS]
Division of Preclinical Innovation [DPI]
U.S. Environmental Protection Agency [EPA]
National Institutes of Environmental Health Sciences [NIEHS]
National Toxicology Program [NTP]
U.S. Food and Drug Administration [FDA]
Gonadotropin-releasing hormone receptor (GnRHR) is a G-protein-coupled receptor (GPCR) and acts (through phospholipase C) to increase intracellular inositol trisphosphate and then release intracellular calcium stores. Cell-based GnRHR-Hek293 calcium influx assay is using HEK293 cells that have been genetically engineered to express the human GnRHR, which activity can be measured by calcium signaling. A compound/drug can activate (agonist) GnRHR that can be monitored by levels of intracellular calcium.
GnRHR-HEK293 cells developed by Codex Corp contain human GnRHR reporter gene, which was stably integrated into HEK 293 cells. The compound activation can be detected by fluorescence intensity via calcium flux assay. This cell line has been used to screen the Tox21 10K compound library to identify GnRHR agonists.
GnRHR-Hek293 cells were dispensed at 1500cells/4uL/well in 1536-well black wall/clear bottom plates using a multidrop dispenser. After the assay plates were incubated at a 37 C/5% CO2 incubator for 18 hours, 4 uL of Calcium Dye Solution was added to each well. The plates were incubated at 37 C for 1 hour. For agonist mode, 23 nL of compounds dissolved in DMSO, positive controls or DMSO only was transferred to the assay plate by a pin tool station. The fluorescence intensity in the plates was measured using FDSS 7000EX kinetic plate reader with a filter set of Ex/Em=480/540 for 3 min at 1 sec intervals. Each test compound was measured at 15 concentrations and in triplicates.
Potency means the concentration at half of the fitted maximal effect.

| Structure (SMILES) | Potency | activity change |
| --- | --- | --- |
| CC(c1ccc(O)cc1)(c1ccc(O)cc1)c1ccc(O)cc1 | inactive |  |
| CSc1ccc(C(=O)C(C)(C)N2CCOCC2)cc1 | inactive |  |
| C[C@@H]1CC2=CC(=O)CC[C@@H]2[C@H]2CC[C@@]3(C)[C@@H](CC[C@]3(C)O)[C@@H]21 | inactive |  |
| Cc1ccc([N+](=O)[O-])[c]2c1[O][Hg]2 | 16.9 µM (active) |  |
| ClSC(Cl)(Cl)Cl | inactive |  |
| CN1CCc2cc(Cl)c(O)cc2[C@H]2c3ccccc3CC[C@@H]21 | inactive |  |
| COP(N)(=S)OC | inactive |  |
| Nc1cc(Cl)ccc1O | inactive |  |
| O=C1c2ccccc2C(=O)c2ccccc21 |  | -0.0358% [at 11.8 µM, active compounds read high] |
| C[C@H]1CC[C@@H]2[C@@H](C)[C@H]3[C@H](C[C@H]4[C@@H]5CC=C6CC(O[C@@H]7O[C@H](CO)[C@H](O)[C@H](O[C@@H]8O[C@H](CO)[C@@H](O)[C@H](O)[C@H]8O)[C@H]7O[C@H]7O[C@@H](C)[C@H](O)[C@@H](O)[C@H]7O)CC[C@]6(C)[C@H]5CC[C@]34C)N2C1 (stereo not given in full) | 10.1 µM (active) |  |
| COP(=S)(OC)Oc1ccc([N+](=O)[O-])c(C)c1 | inactive |  |
| N#CNC#N | inactive |  |
| CCCCc1ccc(O)cc1 | inactive |  |
| Oc1ccc([C@H]2CNCc3c2ccc(O)c3O)cc1O | inactive |  |
| COC(=O)N(C(=O)N1COC2(C(=O)OC)Cc3cc(Cl)ccc3C2=N1)c1ccc(OC(F)(F)F)cc1 (stereo not given) | inactive |  |
| CC(C)(C)OO | inactive |  |
| CS(=O)(=O)c1cc(C(F)(F)F)ccc1C(=O)c1cnoc1C1CC1 | inactive |  |
| CCOP(=O)(SC(C)CC)N1CCSC1=O (stereo not given) | inactive |  |
| IC(I)=C(I)I | inactive |  |
| CC(=O)[O-].CC(=O)[O-].CC(=O)[O-].[Cr+3] | inactive |  |

| Structure (SMILES) | Potency | activity change |
| --- | --- | --- |
| CN(C)C1CCCCC1 | inactive |  |
| COc1ccc(C(=O)N2CCCC2=O)cc1 | inactive |  |
| O=c1[nH]c2ccccc2o1 | inactive |  |
| Cc1cc(C2CC2)nc(Nc2ccccc2)n1 | inactive |  |
| N#CC(C#N)=C(C#N)C#N | inactive |  |
| CCN(CC)C(C)C(=O)c1ccccc1 (stereo not given) | inactive |  |
| CN=CNc1ccc(C)cc1C | inactive |  |
| CCNc1nc(NC(C)C(C)C)nc(SC)n1 (stereo not given) | inactive |  |
| Cc1ncc(C[n+]2csc(CCO)c2C)c(N)n1 | inactive |  |
| Oc1ccc(I)cc1 | inactive |  |
| Nc1ccccc1C(=O)OC/C=C/c1ccccc1 | inactive |  |
| C[C@H]1O[C@@H](O[C@H]2[C@@H](O)C[C@H](O[C@H]3[C@@H](O)C[C@H](O[C@H]4CC[C@@]5(C)[C@H](CC[C@@H]6[C@@H]5CC[C@]5(C)[C@@H](C7=CC(=O)OC7)CC[C@]65O)C4)O[C@@H]3C)O[C@@H]2C)C[C@H](O)[C@@H]1O | inactive |  |
| O=C(O)C(Br)CBr (stereo not given) | inactive |  |
| COCC(C)N(C(=O)CCl)c1c(C)csc1C (stereo not given) | inactive |  |
| COc1ccc(CN2CCNCC2)c(OC)c1OC | inactive |  |
| CCOc1cccc(C2(N3CCN(c4ccccc4)CC3)CCC(C)CC2)c1 (stereo not given) | inactive |  |
| CCC#N | inactive |  |
| CCSCc1ccccc1OC(=O)NC | inactive |  |
| COC(=O)c1cc(Oc2ccc(Cl)cc2Cl)ccc1[N+](=O)[O-] | inactive |  |
| CCCN(CCC)c1c([N+](=O)[O-])cc(C(F)(F)F)cc1[N+](=O)[O-] | inactive |  |
